# Source: PubChem BioAssay AID463173 (ICCB-Longwood Screening Facility, Harvard Medical School, 2010)
# Among all 52,000 compounds or so, about 4,300 (8.3%) were called active. No stated cut-off is given here; in the data, active means survival mostly below about 52% (no sharp cut-off); inactive means mostly above about 56%. Shown is part of a subset that was picked to be rich in actives.
# Tested on: DeltatarO mutant
# Experiment: growth inhibition of S. aureus wild type versus tarO mutant, primary screen, teichoic acid synthesis inhibitors, RN4220, OD600 (AID 463173)
# Details: OD600, 18 h, hits give low values, screened at 18.75 µg/mL (by protocol)
row,Compound,survival
1,Cc1ccc(NC(=O)Cc2coc3ccc(C(C)C)cc23)c(C)c1,88% (inactive)
2,Cc1ccc(-c2cn3c(n2)sc2cc(C(=O)NCc4cccs4)ccc23)c(C)c1,41% (active)
3,CCCCOC(=O)c1ccc(NC(=O)CSc2nc3c(c(=O)[nH]2)CCC3)cc1,55% (inactive)
4,CCc1cccc(NC(=O)Cn2c(=O)n(CC(=O)NCCc3ccccc3)c(=O)c3ccccc32)c1,102% (inactive)
5,CC1(C)OC(=O)C(=C2CCCCCN2)C(=O)O1,99% (inactive)
6,Cn1cnc(S(=O)(=O)N2CCCC(C(=O)NCc3ccccc3Cl)C2)c1 (stereo unspecified),99% (inactive)
7,Cc1ccccc1Cn1c(=O)n(CCCCCC(=O)NCc2ccc3c(c2)OCO3)c(=O)c2sccc21,101% (inactive)
8,COc1ccc(CNC(=O)CCCn2c(=O)c3cccn3c3ccc(F)cc32)cc1OC,53% (inactive)
9,O=C(COc1ccccc1[N+](=O)[O-])Nc1cccc(-c2nc3ccccc3s2)c1,65% (inactive)
10,COc1ccc(C(=O)Nc2nnc(C(C)C)s2)cc1OC,55% (inactive)
11,COc1ccc(OC)c(S(=O)(=O)Nc2cc3c(cc2C)n(C)c(=O)c(=O)n3C)c1,84% (inactive)
12,CCOc1cc(CNC(=O)c2ccc3nc(C(C)C)oc3c2)cc(OCC)c1OCC,47% (active)
13,CCCCCc1c(O)c2ccccc2[nH]c1=O,103% (inactive)
14,CCOC(=O)c1cc(C)n(CC2CCC(C(=O)Nc3ccc(C)cc3)CC2)c1C (stereo unspecified),98% (inactive)
15,CC(C)S(=O)(=O)c1oc(-c2ccc(F)cc2)nc1S(=O)(=O)c1ccccc1,33% (active)
16,COc1ccc(CNC(=O)CCc2c(C)nn(-c3ccc(N4CCCCC4)nn3)c2C)cc1,75% (inactive)
17,CCOC(=O)c1ccccc1NC(=O)Cn1c(=O)n(Cc2ccccc2)c(=O)c2c(C)c(C)sc21,84% (active)
18,CC(C)(O)C1Cc2cc(/C=C/C(=O)O)c(O)cc2O1 (stereo unspecified),88% (inactive)
19,O=C(N/N=C/c1ccccc1)C(O)c1ccccc1 (stereo unspecified),95% (inactive)
20,OC(CC#CCN1CCOCC1)(c1ccccc1)c1ccccc1,83% (inactive)
21,CC1CN(c2ccc(Cl)cc2)c2nc3c(c(=O)n(CC(=O)O)c(=O)n3C)n2C1 (stereo unspecified),84% (inactive)

row,Compound,survival
1,Cc1ccc2oc(C(=O)Nc3sc4c(c3C(=O)NCc3ccco3)CCC4)cc(=O)c2c1,82% (inactive)
2,Cc1cc(C)c2c(c1)c(C)cc1nnc(SCC(=O)c3ccc(F)cc3)n12,63% (inactive)
3,Cc1c(Cl)cccc1-c1ccc(/C=C(\C#N)c2nc3ccccc3[nH]2)o1,13% (active)
4,Cc1ccc(NS(=O)(=O)c2c(C)nc3sc(C)cn3c2=O)c(C)c1,83% (inactive)
5,CCCCSC1=NC(C)(C)CC(C)O1 (stereo unspecified),79% (inactive)
6,COc1ccc(N2CCN(S(=O)(=O)CCNC(=O)c3ccc(C(F)(F)F)cc3)CC2)cc1,99% (inactive)
7,COc1ccc(/C=C/C(=O)Nc2ccc3nc(N4CCC(C)CC4)cc(C)c3c2)cc1,51% (active)
8,Cc1ccc(C)c(NC(=O)CN2C(=O)CSc3nc(C)cc(C)c32)c1,103% (inactive)
9,CCCN1c2cccc3cccc(c23)S1(=O)=O,101% (inactive)
10,CCOc1ccc(CNC(=O)c2cnc3sc(N4CCCCCC4)nn3c2=O)cc1OC,83% (inactive)
11,Cc1ccc(F)c(NC(=O)Nc2ccc3snnc3c2)c1,97% (inactive)
12,COc1cccc(N2CCN(S(=O)(=O)c3ccc4[nH]c5c(c4c3)CCCC5)CC2)c1,84% (inactive)
13,Cc1ccc2c(=O)cc(C(=O)Nc3cccc(Cl)c3C)oc2c1C,54% (inactive)
14,CC(NC(=O)CCn1c(=O)c2cccn2c2ccc(F)cc21)c1ccccc1 (stereo unspecified),59% (inactive)
15,O=C(NCCCc1ccccc1)c1nn(-c2ccccc2)nc1CO,77% (inactive)
16,COc1ccc(S(=O)(=O)Nc2cccc(-c3ccc(N4CCCCCC4)nn3)c2)c(OC)c1,74% (inactive)
17,O=C(CC1SC(=NC2CCCCC2)NC1=O)Nc1ccccc1 (stereo unspecified),89% (inactive)
18,CCc1ccc(NC(=O)N2CC=C(c3c[nH]c4ccccc34)CC2)cc1,39% (active)
19,Cc1cccc(-c2nc(CN3CCCC(C(=O)NCCc4ccc(Cl)cc4)C3)c(C)o2)c1 (stereo unspecified),34% (active)
20,CCCNC(=O)c1c2c(nc3ccccc13)C(=O)N(C1CCCCC1)C2,75% (inactive)
21,O=C(c1cnc(N2CCCCC2)c2ccccc12)N1CCN(c2ccccc2F)CC1,75% (inactive)

row,Compound,survival
1,COc1ccc(CNC(=O)C2(c3cccs3)CCOCC2)cc1,72% (inactive)
2,CC1=C(c2ccc(C(C)C)cc2)S(=O)(=O)N=C1N1CCC(C(=O)NCc2ccccc2)CC1,-1% (active)
3,COc1ccc(C)cc1NC(=O)C1CCN(S(=O)(=O)c2ccc3[nH]c4c(c3c2)CCCCC4)CC1,94% (inactive)
4,COc1cccc(C(=O)Nc2ccc(C(=O)OCc3cc(=O)n4cc(C)sc4n3)cc2)c1,66% (inactive)
5,CCOc1ccc(NC(=O)C2CCC(N3C(=O)C4CC=CCC4C3=O)CC2)cc1 (stereo unspecified),77% (inactive)
6,Cc1ccc(C(=O)Nc2nnc(S(=O)(=O)N3CCCCCC3)s2)cc1,79% (inactive)
7,Cc1ccc(CNC(=O)c2ccc3c(c2)c(C)c(C)n3Cc2ccc(Cl)cc2)o1,75% (inactive)
8,Nc1ccc2nc(C(F)(F)F)[nH]c2c1,95% (inactive)
9,Cc1cc(=O)[nH]c2nnc(SCC(=O)NC(C)(C)C)n12,77% (inactive)
10,CCn1c(COc2ccc(Cl)cc2Cl)nc2ccccc21,57% (inactive)
11,CCOC(=O)C1CCCN(S(=O)(=O)c2ccc(N3CCCCS3(=O)=O)cc2)C1 (stereo unspecified),55% (inactive)
12,Cc1ccc(S(=O)(=O)c2nnn3c2nc(NCCc2ccccc2)c2sccc23)cc1,65% (inactive)
13,COc1ccc(-c2cc(=O)oc3c4c(ccc23)OCN(Cc2cccc(OC)c2)C4)cc1,38% (active)
14,CC(C)CCn1c(=O)c2sccc2n2c(CCCC(=O)NCCc3ccccc3)nnc12,68% (inactive)
15,COc1ccc(-c2nc3c(C#N)c[nH]n3c2NC2CCCC2)cc1,56% (inactive)
16,COc1cc(NC(=O)C2CCN(S(=O)(=O)c3c(C)noc3/C=C/c3c(C)cc(C)cc3C)CC2)cc(OC)c1,78% (inactive)
17,COc1ccccc1CNc1nc2ccc(C)cc2n2nnnc12,17% (active)
18,Cc1cc(NC(=O)c2cccs2)cc(-c2nc3cc(Cl)ccc3o2)c1O,79% (inactive)
19,COc1ccc(-c2nc(CSCC(=O)N3CCN(c4ccccc4F)CC3)c(C)o2)cc1,35% (active)
